Assay outcomes: PubChem BioAssay, National Center for Advancing Translational Sciences (NCATS)
GPT2 inhibitor: Primary qHTS assay for inhibitors of Glutamate pyruvate transaminase 2 (GPT2); 100,000 compounds, 0.25% hits; Alanine aminotransferase 2 (Homo sapiens), Q8TD30; Potency, µM (doses to about 57.7 µM), for inactives: at the highest dose activity change, negative = inhibition, most hits filed as inhibitors; AID 1671188, 2021; Recombinant GPT2, coupled pyruvate oxidase/HRP Amplex Red fluorescence; also: potency is read from the fitted curve at half-maximal effect; nearly all actives have a fitted effect of over 60% in size
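Fluorescence of coupled pyruvate oxidase/HRP/Amplex Red system (50uM Amplex, 30 min, dark) reports pyruvate formed by GPT2. Enzyme reaction: 10ng/uL GPT2, 2mM L-alanine, 250uM a-KG, 30 min room temperature, pH 7.5; 50uM AOA control.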
IP6K1 inh: Primary qHTS assay for small molecule inhibitors of Inositol hexaphosphate kinase 1 (IP6K1); AID 1645851, 2021; 140,000 compounds, 0.81% hits; IP6K1 kinase, ADP-Glo luminescence, 2 h; hits give low values; activity change, % (series mostly up to about 58 µM); in the data active = activity change below about -25%
Target sequence (Q92551 whole entry, looked up): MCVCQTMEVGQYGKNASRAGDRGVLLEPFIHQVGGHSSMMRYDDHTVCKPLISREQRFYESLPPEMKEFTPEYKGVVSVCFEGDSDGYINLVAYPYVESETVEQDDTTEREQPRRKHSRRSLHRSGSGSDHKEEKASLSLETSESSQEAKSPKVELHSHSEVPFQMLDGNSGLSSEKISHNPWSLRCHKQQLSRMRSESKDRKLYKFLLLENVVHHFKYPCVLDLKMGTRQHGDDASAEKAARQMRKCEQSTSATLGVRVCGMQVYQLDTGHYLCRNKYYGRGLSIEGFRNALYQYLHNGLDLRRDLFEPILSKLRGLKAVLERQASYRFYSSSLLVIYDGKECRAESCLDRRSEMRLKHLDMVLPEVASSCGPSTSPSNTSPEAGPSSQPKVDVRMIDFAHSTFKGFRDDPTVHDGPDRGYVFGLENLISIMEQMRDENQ
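ADP-Glo luminescence measures ADP made by human IP6K1 during a 2 h RT reaction with ATP/IP6 (mix at 1.3 mM/130 uM); top library doses 57.5 and 19.1 uM final.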
IP6K1 inh cnf: Confirmatory qHTS assay for small molecule inhibitors of Inositol hexaphosphate kinase 1 (IP6K1). shares compounds with IP6K1 inh. recombinant IP6K1 kinase, ADP-Glo luminescence, 2 h. AID 1645852, 2021. 1,200 compounds, 13% hits. Potency, µM (titrated, usually from 49 µM), inactives show at the top dose activity change, negative = inhibition, most hits filed as inhibitors; also: potency is read from the fitted curve at half-maximal effect; nearly all actives have a fitted effect of over 65% in size
Starred values were filed as active, the others as inactive; i = inactive; ? = inconclusive; . = no result given; ! = a repeat was not active; [ ] = remark or other dose. Hits are enriched below; roughly 0.82% of the tested compounds scored in any of these assays. Unless noted, calls follow the shape of the dose curve; as a rule, active = well fitted curve in the direction sought with a large enough effect; inconclusive = small, poorly fitted or top-dose-only effect, or another doubt; inactive = no such curve, though single readings can be large; an effect the other way counts as inactive or inconclusive. % is scaled to controls: 0 for no effect and ±100 for the full control effect.

SMILES | GPT2 inhibitor | IP6K1 inh | IP6K1 inh cnf
O=C1CN(C(=O)CCc2ccccc2)CC(O)CN1CCCc1ccccc1 (configuration not stated) | . | -1 | .
COCCCNc1nc(NCc2cccc(Cl)c2)c2cnn(C)c2n1 | . | -32* | ?
Cc1cn2nc(C(=O)N3CCC(NC(=O)c4cccn4C)CC3)cc2c(=O)[nH]1 | i | 5 | .
COc1ccc(C(=O)Nc2ccc(-c3cc4ccccc4oc3=O)c(C)c2)cc1Br | . | -28* | ?
O=C(Cc1ccc(F)cc1)N1CCN(C(=O)c2nnn3c2COC(c2ccc(F)cc2)C3)CC1 (configuration not stated) | 0% | 1 | .
Cc1ccoc1C(=O)N1C[C@@H](CO)[C@H](c2ccccn2)C1 | -13% | -40* | 11%
CC(=O)N(C1CC1)C1CCOC2(CCN(C(=O)c3ccco3)CC2)C1 (configuration not stated) | i | -10 | .
Cc1ccccc1N1CCN(C2CCCN(C/C=C/c3ccc(F)cc3)C2)CC1 (configuration not stated) | -7% | -27* | 21%
CCCCCCCCOc1ccccc1C(=O)Nc1ccc(C(=O)OCC[N+](C)(CC)CC)cc1 | 1% | -37* | ?
O=C(O)c1cccc(-c2n[nH]c3c2CC(=O)N(CCOc2ccccc2)C3)c1 | -13%[88.5 µM] | -12 | .
O=C(CCc1ccc(O)cc1)c1c(O)cc(O)cc1O | 6.9µM*! | . | 5.2µM*
CC12CCC3C(C)(C)C(O)CCC3(C)C1Cc1c(oc(C(=O)O)cc1=O)O2 (configuration not stated) | ? | -4 | .
NC(=O)c1cc(S(=O)(=O)NCc2cccc(Br)c2)cs1 | . | -30* | -15%
Cc1cc(C(=O)N2[C@@H]3CC[C@H]2CC(NC(=O)c2ccc(F)cc2)C3)nn1C (some centres not stated) | i | 8 | .
Cc1ccc(-c2noc(CNC(=O)c3ccc(C(C)(C)C)cc3)n2)cc1 | . | -19 | .
CNC(=O)c1ccc(NC(=O)c2nsc3ccccc23)cc1 | . | -27* | ?
CCN(C(=O)CSc1nc(-c2ccccc2)no1)c1cccc(C)c1 | . | -44* | 31%
Cc1oc2ccc(O)c(CN(C)Cc3ccccc3)c2c1C(=O)Nc1ccccc1 | . | -28* | 3%
CNC(=O)c1ccccc1Nc1nc(Nc2ccc(N3CCNCC3)cc2)ncc1Cl | -3% | -20 | .
CCC1c2nccn2CCCN1C(=O)c1ccc(OC)nc1OC (configuration not stated) | i | 1 | .
COc1ccc(CC(=O)N2[C@@H]3CC[C@H]2CC(NC(=O)c2cnc(C)cn2)C3)cc1Cl (some centres not stated) | 2% | 22 | .
O=C(c1ccc2ccccc2n1)N1CCC(Cc2ccc(CN3CCOCC3)cc2)CC1 | 1% | 16 | .
CC(C)CC(=O)N1CCCCCC1CN1CCC(C)CC1 (configuration not stated) | -6% | -8 | .
COc1ccc(-c2cn3cc(C(=O)NC(C)C)nc3s2)cc1 | i | 17 | .
Cc1cc(C)n(CCC(=O)N2CCC(Cc3noc(-c4ccccc4)n3)C2)n1 (configuration not stated) | i | 5 | .
SMILES | GPT2 inhibitor | IP6K1 inh | IP6K1 inh cnf
O=C(CC1CCCCC1)N1CCC2(CC1)NC(=O)N(c1ccccc1)N2 | ? | 22 | .
O=C(c1ccc(Cl)cc1)N1CC2(CCCN2CC2CCCCC2)Cc2ccccc21 (configuration not stated) | ? | 3 | .
COC(=O)NC1CCN(C(=O)c2ccc(-c3ncccc3C#N)cc2)CC1 | -9% | 8 | .
COc1ccc(CNC(=O)CSc2ncc3c(n2)-c2cc(Cl)ccc2N(Cc2ccccc2)S3(=O)=O)cc1 | . | -27* | 9%
Cc1ccc(Nc2ncnc3c2nc2n3CCCC2)cc1F | . | -15 | .
CC(C)c1cc(C(=O)N[C@@H]2COCC[C@@H]2Oc2cccc(F)c2)nc(N)n1 | i | -2 | .
CNc1nc(Nc2ccc(C(=O)N3CCOCC3)cc2OC)ncc1Cl | 2% | -21 | .
Cc1ccc(-n2ncc(C(=O)Nc3ccc4c(c3)OCO4)c2C2CCN(C(=O)OC(C)(C)C)CC2)cc1 | . | 21 | .
O=C(CN1C(=O)NC(c2ccc(Cl)cc2)C2=C1COC2=O)Nc1ccc(C(F)(F)F)cc1 (configuration not stated) | i | 18 | .
CN1C(=O)N[C@H](Cc2c[nH]c3c(Cl)cccc23)C1=O | . | . | -5%
Cn1nc(-c2ccccc2F)c2cc(C(=O)NCc3ccc(Cl)cc3)sc21 | . | -39* | ?
CCCOc1ccc(C2=NC(c3ccncc3)=Nc3ccc(C)cc3N2)cc1 | . | -10 | .
O=C(c1ccccc1)N1C[C@H]2OC(=O)N(CCCN3CCOCC3)[C@H]2C1 | -19% | 1 | .
COc1ccc(CCC(=O)N2CCCN(c3cc(-c4ccc(OC)cc4)[nH]n3)CC2)cc1 | ? | 1 | .
CC(C)OCCCNc1nc2c([S+](=O)([O-])c3cccnc3)nnn2c2ccccc12 | ? | 15 | .
CCOc1cc(-c2ccc(OC(=O)c3ccc(C)cc3)c(OC)c2)cc(=O)c2c(C)oc(C)c12 | . | -27* | 3%
COc1ccc(S(=O)(=O)NC[C@H]2Cn3c(-c4ccc(Cl)cc4)cnc3CO2)cc1 | 3%[88.5 µM] | 12 | .
Cc1ccc(NC(=O)Cn2ncn3c(cc4ccccc43)c2=O)cc1F | . | -1 | .
Cn1ncc2c(C(=O)NCc3cccc(Cl)c3)cc(C(C)(C)C)nc21 | i | -3 | .
Cc1ccsc1C(=O)N1CCC(Cc2nc(-c3ccncc3)n[nH]2)CC1 | i | -1 | .
CC(C)CN(CCNC(=O)c1cn(C)c2ccc(S(=O)(=O)N3CCOCC3)cc2c1=O)CC(C)C | . | 11 | .
CC(C)(C)COc1ccc(-n2cc(C(=O)O)cn2)cc1C#N | i | . | .
CCNC(=O)Nc1ncc(-c2cc(-c3c(C)cc(OC)cc3C)nc(-c3cnccn3)n2)s1 | -6% | 6 | .
COc1ccc(NC(=O)CN2CCN(Cc3ccccc3Cl)S2(=O)=O)cc1Cl | . | -29* | ?
O=C(O)c1ccc(Nc2ncnc3scc(-c4ccccc4)c23)cc1 | . | -15 | .
SMILES | GPT2 inhibitor | IP6K1 inh | IP6K1 inh cnf
COc1cccc(-c2nc3cc(SC)ccc3cc2CN(C)Cc2ccno2)c1 | -14%[11.5 µM] | -33* | -11%
CCC(=O)N1CCN(c2nc3c(s2)CC(C(=O)Nc2ccc(F)cc2)CC3)CC1 (configuration not stated) | 2% | 44 | .
CN(C)C(=O)CN1C(=O)CO[C@H](c2ccc(NC(=O)C3CC3)cc2)[C@H]1CO | i | 0 | .
CCOCC(=O)N1CCCn2ccnc2C1C(C)C (configuration not stated) | -5% | 7 | .
CN(C)C(=O)Cc1c[nH]c2ncc(-c3cccnc3)cc12 | -8%[88.5 µM] | 0 | .
CCc1ccccc1NC(=O)Nc1nnc(N(CC)c2ccccc2)s1 | . | -5 | .
